# Most compounds without a hit are left out; they make up all but 1.6% or so of the library.
# KCNQ2 enhance = enhances the rat KCNQ2 potassium channel; B-score at 10 µM; O88943; hit rate 0.54% among 310,000; AID 2239; CHO-K1 KCNQ2, FluxOR thallium flux fluorescence; hits give high values;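 active = fluorescence ratio B-score at least 3 SD of library B-scores, with initial fluorescence B-score within 3 of them, cut at about 5.3 in these data; same plate scores as AID 2156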;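 note: B-score of peak minus minimum over baseline fluorescence ratio after K+ and Tl+ stimulus; positive B-score means potentiation of KCNQ2 with more thallium influx and brighter signal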
# KCNQ2 block = KCNQ2 (rat) channel inhibition; B-score at 10 µM; hit rate 1.1% among 310,000; CHO-K1 KCNQ2, FluxOR thallium flux, 20 min; hits give low values; AID 2156;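 active = fluorescence ratio B-score at most minus 3 library SDs, with starting brightness B-score within 2 library SDs, cut at about -5.5 in these data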
# KCNQ2 inh conf = rat KCNQ2 channel inhibition, confirmatory screen. shares compounds with KCNQ2 block. KCNQ2-expressing cells, thallium flux; hits give low values. activity change, negative = inhibition, % at 10 µM. hit rate 57% among 1,000;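 note: 0% = vehicle wells and values are ratio percent relative to vehicle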
# KCNQ1 spec = selectivity of KCNQ2 inhibitors against human KCNQ1 | KCNQ1-expressing cells, FluxOR thallium flux fluorescence; hits give low values | activity change, negative = inhibition, % at 10 µM | AID 493026 | hit rate 15% among 1,000 | shares compounds with KCNQ2 block;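 active = activity change at least 3 SD of negative controls below their mean in both duplicate wells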;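 note: CHO cells stably transfected with KCNQ1 and depolarized by potassium stimulus; peak minus minimum fluorescence over baseline after thallium addition; 0% = vehicle negative control and -100% = blank without thallium stimulus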
# CHO parental ctr = KCNQ2 inhibitor counter-screen hit in parental CHO cells; AID 493029; shares compounds with KCNQ2 block; thallium flux counter-screen; hits give low values; hit rate 14% among 1,000; activity change, % at 10 µM;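 note: 0% = vehicle negative controls with stimulus buffer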
# KCNQ2 patch conf = blocks rat KCNQ2 current in automated patch clamp; shares compounds with KCNQ2 block; KCNQ2-expressing cells; calls only at 10 µM; hit rate 49% among 550; AID 588531
# Kir21 conf inh = confirmation of mouse Kir2.1 potassium channel inhibitors. Tl flux remaining, % of negative control (hits give low values), % at 10 µM. shares compounds with KCNQ2 enhance. Kir2.1-expressing cells, FluxOR thallium flux fluorescence; hits give low values. hit rate 41% among 2,300;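 active = Primary-screen hit whose thallium flux fell at least 3 control SD below untreated wells in both duplicates, with normal baseline fluorescence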;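 note: 0% = blank wells without stimulus and 100% = stimulated no-compound controls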
# HEK293 Tl flux = alters thallium flux in parental HEK293 cells, Kir2.1 counter-screen; shares compounds with KCNQ2 enhance; FluxOR thallium flux fluorescence; 0% = unstimulated blank wells; FluxOR signal as % of negative control (100 = no effect), % at 10 µM; hit rate 19% among 2,300; AID 2105;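 active = dye signal at least 3 control SD above or below untreated wells in both duplicates, raw fluorescence within 3, either direction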;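 note: percent is based on the flux ratio of peak minus minimum fluorescence over baseline F0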
# An asterisk follows results filed as active; i = inactive; / = no result given; + = active, no number. Unless noted, the rule behind the calls is not given here.
SMILES,KCNQ2 enhance,KCNQ2 block,KCNQ2 inh conf,KCNQ1 spec,CHO parental ctr,others
Clc1cnc(Oc2ccc(Oc3ncc(Cl)cc3Cl)cc2)c(Cl)c1,-5.6,-5.6*,/,/,/,
COc1ccc(CCNCc2ccc(C)s2)cc1OC,1.4,i,/,/,/,
COc1cc(CC(C)N)c(OC)cc1I (configuration not stated),0.68,i,/,/,/,
O=P(NC(c1ccccc1)c1ccccc1)(Oc1ccccc1)Oc1ccccc1,-5.9,-5.9*,/,/,/,
C=CCN1C(=O)C2(C(C(=O)OCC)=C(N)Oc3ccccc32)c2c1c1ccccc1oc2=O (configuration not stated),/,i,/,/,/,
CCOP(=O)(OCC)C(NC(=O)c1ccccc1C)C(Cl)(Cl)Cl (configuration not stated),/,i,/,/,/,
CCOC(=O)C1(c2ccccc2)CCN(CC(=O)Nc2ccc(C)cc2)CC1,/,i,/,/,/,
COc1ccc(-n2c(/C=C/c3ccc4c(c3)OCO4)nc3ccccc3c2=O)cc1,/,i,/,/,/,
COc1ccc(CN2CCCC(C(=O)c3cccc(Cl)c3)C2)cc1 (configuration not stated),/,i,/,/,/,Kir21 conf inh=24%*;HEK293 Tl flux=i
COc1cccc(-n2c(/C=C/c3ccc(O)c(O)c3)nc3ccccc3c2=O)c1,-6.9,-6.9*,-28%*,i,i,KCNQ2 patch conf=i
COc1ccc(CCNCc2ccccc2)cc1,1.3,i,/,/,/,
C=C(C)Cn1c(=O)n(CC2CS2)c2ccccc21 (configuration not stated),/,i,/,/,/,
C#CC[N+]1(C)[C@@H]2CC[C@H]1CC(OC(=O)C(CO)c1ccccc1)C2 (some centres not stated),0.33,i,/,/,/,
O=C1C(=O)c2cccc3cccc1c23,/,i,/,/,/,
CCOC(=O)c1cccc(-[n+]2c(-c3ccccc3)cc(-c3ccccc3)cc2-c2ccccc2)c1,-7.3,-7.3*,-32%*,i,i,KCNQ2 patch conf=i;Kir21 conf inh=i;HEK293 Tl flux=i
c1ccc(-c2cc(-c3ccccc3)[n+](-c3ccccc3)c(-c3ccccc3)c2)cc1,-13,-13*,i,i,i,Kir21 conf inh=34%*;HEK293 Tl flux=i
COc1cccc(NP(=O)(Oc2ccc(Cl)cc2)Oc2ccc(Cl)cc2)c1,/,i,/,/,/,
CN1CCN(c2nc(N)c(Br)c(Cl)n2)CC1,1.1,i,/,/,/,
Fc1ccc(CCNCc2ccccc2Cl)cc1,0.28,i,/,/,/,
C[N+]12CCC(CC1)C(C#N)(N1CCOCC1)C2 (configuration not stated),/,i,/,/,/,
O=C1NC(=S)N(c2ccccc2)C(=O)C1C(c1ccncc1)C1C(=O)NC(=S)N(c2ccccc2)C1=O (configuration not stated),0.61,i,/,/,/,
Cc1ccc(-c2cc(-c3ccc(C)cc3)[n+](-c3ccccc3)c(-c3ccc(C)cc3)c2)cc1,-13,-13*,i,i,i,Kir21 conf inh=12%*;HEK293 Tl flux=i
Brc1ccc(-[n+]2c(-c3ccccc3)cc(-c3ccccc3)cc2-c2ccccc2)cc1,-8.4,-8.4*,/,/,/,Kir21 conf inh=34%*;HEK293 Tl flux=i

# Source: PubChem BioAssay
